Laboratory results: ChEMBL document CHEMBL3433997, “St. Jude Leishmania screening dataset” (2016)

How the values were obtained:
Format in all cases: functional
[1] = molecular target: Solute carrier family 2, facilitated glucose transporter member 1 (Homo sapiens) (UniProt P11166); test: ST_JUDE_LEISH: Cytotoxicity at 2uM final concentration against transgenic Leishmania Mexicana promastigotes LmGLUT1 that are glucose transport deficient and complemented with the human glucose transporter GLUT1. Activity is measured by DNA content using SYBR green in vitro
Chain of Solute carrier family 2, facilitated glucose transporter member 1 (Homo sapiens) (P11166 whole entry): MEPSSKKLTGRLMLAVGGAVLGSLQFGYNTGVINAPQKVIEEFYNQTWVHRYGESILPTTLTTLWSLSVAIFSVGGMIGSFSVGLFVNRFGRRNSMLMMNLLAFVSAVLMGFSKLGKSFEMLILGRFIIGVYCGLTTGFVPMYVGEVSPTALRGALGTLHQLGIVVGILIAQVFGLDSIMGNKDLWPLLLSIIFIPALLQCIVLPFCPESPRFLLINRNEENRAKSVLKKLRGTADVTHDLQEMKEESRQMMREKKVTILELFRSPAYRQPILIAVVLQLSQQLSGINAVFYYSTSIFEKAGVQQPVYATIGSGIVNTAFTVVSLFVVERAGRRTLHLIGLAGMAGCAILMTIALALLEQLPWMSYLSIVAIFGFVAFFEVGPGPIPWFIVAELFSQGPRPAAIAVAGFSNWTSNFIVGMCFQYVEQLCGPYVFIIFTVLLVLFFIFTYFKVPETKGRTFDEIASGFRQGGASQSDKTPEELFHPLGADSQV

[2] = molecular target: Hexose transporter 1 (Plasmodium falciparum) (UniProt O97467); test: ST_JUDE_LEISH: Cytotoxicity at 2uM final concentration against transgenic Leishmania Mexicana promastigotes LmPfHT that are glucose transport deficient and complemented with the Plasmodium falciparum hexose transporter. Activity is measured by DNA content using SYBR green in vitro
[3] = molecular target: Glucose transporter (Leishmania mexicana) (UniProt O61059); test: ST_JUDE_LEISH: Cytotoxicity at 2uM final concentration against transgenic Leishmania Mexicana promastigotes LmGT2 that are glucose transport deficient and complemented with the L. Mexicana glucose transporter 2. Activity is measured by DNA content using SYBR green in vitro

SMILES	inhibition [1]	inhibition [2]	inhibition [3]
O=C(Nc1cccc(F)c1)N1CCC(NS(=O)(=O)c2ccc(Br)cc2)CC1	4.47%	4%	2.63%
O=C(C=Cc1ccc(Cl)c(Cl)c1)NCCCCCN1CCC(CCNC(=O)C(c2ccccc2)c2ccccc2)CC1	3.47%	1.79%	0.8%
COc1cccc(C(=O)NCCc2cccc(Cl)c2)c1Oc1ccccc1	1.18%	2.48%	1.65%
CNC(=O)COc1cc(C)c(C2CCN(CCCCNC(=O)c3ccc(-c4ccc(C(F)(F)F)cc4)cc3)CC2)cc1C	2.41%	2.32%	1.85%
Cc1cccc2nc(-c3ccc(-c4ccc(CNCc5cnn(-c6ccccc6)n5)cc4)s3)[nH]c12	-1.78%	-1.57%	-1.83%
O=C(NCc1ccc(F)cc1)Nc1ccc(-c2cccc(-c3nc4cc(F)ccc4[nH]3)c2)cc1	7.44%	6.92%	-1%
Cc1cc(-c2ccc3c(c2)CCN(CCCOc2ccc4c(c2)CCN4C(=O)/C=C/c2ccccc2Cl)CC3)no1	5.8%	12%	4.78%
CC(C)CCn1c(Sc2ccc(C#N)c([N+](=O)[O-])c2)nnc1-c1ccccc1Cl	4.86%	3.76%	1.46%
N#Cc1cccc(CNC(=O)c2cccc(Nc3ccnc4ccc(F)cc34)c2)c1	-0.1%	1.25%	0.82%
COc1ccc(NC(=O)[C@H](CC(C)C)Nc2ccnc(Nc3ccccc3)n2)cc1	0.79%	2.71%	-0.96%
CCCCSc1nc2c(c(=O)n1Cc1ccco1)C1(CCCCC1)Cc1ccccc1-2	0.71%	1.36%	1.89%
COc1ccc(-c2cc(-c3nc4cc(C(=O)N5CCOCC5)ccc4[nH]3)c(=O)n(C)c2)cc1OC	2.76%	0.74%	0.91%
CC1=NN(c2ccc(C)c(C)c2)C(=O)C1=NNc1cccc(-c2cccc(NC(=O)OC(C)(C)C)c2)c1O	1.48%	1.44%	0.04%
Cc1nc2nc(N)nc(N)c2c(C)c1Cc1ccccc1	3.29%	2.88%	1.2%
CC(=O)Nc1cccc(CNCc2ccc(-c3cnc(N4CCCC(C)(C)C4)nc3)cc2)c1	-2.79%	3.36%	0.65%
Cc1ccc(C)c2sc(N(CCCn3ccnc3)C(=O)C=Cc3cccs3)nc12	1.74%	2.3%	-1.56%
C=Cc1ccc(-c2c(C)[nH]c(C)c(Br)c2=O)cc1	0.56%	1.38%	-0.92%
